# Assay outcomes as filed in PubChem.
# Pol eta inh-1: qHTS for Inhibitors of Polymerase Eta; DNA polymerase eta (Homo sapiens), Q9Y253; recombinant Pol eta, fluorescent DNA replication assay; Potency, µM (titrated, usually from 114 µM), for inactives: top-dose activity change, negative = inhibition, usual class: inhibitors; 390,000 compounds, 1.2% hits; further: potency means the concentration at half of the fitted maximal effect; on the % scale 0 is the no-effect control and ±100 the full control effect
#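 Pol eta at 10 nM preincubated with compounds 15 min at room temperature; reaction started with fluorescent substrate (50 nM final) and read kinetically at 0 and 10 min.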
# WRN helicase inh-1: qHTS for Inhibitors of WRN Helicase | Bifunctional 3'-5' exonuclease/ATP-dependent helicase WRN (Homo sapiens), Q14191 | WRN helicase unwinding, fluorescent forked duplex, kinetic | Potency, µM (highest dose often 114 µM), for inactives: top-dose activity change, negative = inhibition, usual class: inhibitors | 360,000 compounds, 0.46% hits | AID 651768, 2012; further: potency means the concentration at half of the fitted maximal effect; on the % scale 0 is the no-effect control and ±100 the full control effect; nearly all actives have a fitted effect of over 55% in size
#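 Enzyme (20 nM final) and test compound sit together 15 min at room temperature before substrate addition. Substrate is a single-forked duplex oligonucleotide (100 nM) labelled with fluorophore and quencher, with 2 mM ATP; helicase unwinding raises red fluorescence, read kinetically.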
# PI5P4K alpha inh: qHTS for Inhibitors of phosphatidylinositol 5-phosphate 4-kinase (PI5P4K); Phosphatidylinositol 5-phosphate 4-kinase type-2 alpha (Homo sapiens), P48426; PI5P4Kalpha enzyme, ADP-Glo luminescence, 60 min; stronger effect = lower value; max response, %; 330,000 compounds, 1.2% hits; active means max response of -50% or lower; inconclusive means between -30% and -50%; inactive means -30% or higher; further: value at the top dose of about 77 µM; on the % scale 0 is the no-effect control and ±100 the full control effect
# Target sequence (P48426 whole entry, looked up): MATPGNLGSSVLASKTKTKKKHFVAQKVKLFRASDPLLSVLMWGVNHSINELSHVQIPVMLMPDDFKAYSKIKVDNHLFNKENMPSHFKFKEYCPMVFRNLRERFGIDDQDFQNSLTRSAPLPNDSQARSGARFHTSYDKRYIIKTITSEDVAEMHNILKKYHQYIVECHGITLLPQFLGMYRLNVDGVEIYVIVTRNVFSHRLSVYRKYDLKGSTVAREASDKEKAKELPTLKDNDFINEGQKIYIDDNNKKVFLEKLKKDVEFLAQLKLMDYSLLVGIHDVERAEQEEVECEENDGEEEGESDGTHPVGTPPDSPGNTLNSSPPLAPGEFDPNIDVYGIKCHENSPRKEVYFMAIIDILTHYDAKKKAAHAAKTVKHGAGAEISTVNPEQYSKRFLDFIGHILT
#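 Human PI5P4Kalpha with substrate in 0.038 M HEPES pH 7.4, 0.28 mM EGTA, 0.1% CHAPS, 5% DMSO; reaction started with 5 microM ATP (final), 60 min at room temperature. ADP formed read by ADP-Glo luminescence.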
# Pol iota inh: qHTS for Inhibitors of Polymerase Iota; Pol iota fluorescent replication assay, 10 min; Potency, µM (titrated, usually from 115 µM), for inactives: at the highest dose activity, negative = inhibition, hits mostly inhibitors; 390,000 compounds, 1% hits; AID 588590, 2011; further: potency means the concentration at half of the fitted maximal effect
#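 Pol iota at 10 nM preincubated 15 min with compounds at room temperature; reaction started with fluorescent substrate, 50 nM final. Fluorescence read kinetically at 0 and 10 min; buffer-only wells as negative control.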
# Pol beta inh: qHTS Assay for Inhibitors of DNA Polymerase Beta; P06746; Pol beta primer extension/strand displacement, fluorescence kinetic; Potency, µM (highest dose often 114 µM), without a hit: at the top dose activity change, negative = inhibition, most hits filed as inhibitors; 340,000 compounds, 1.3% hits; further: potency means the concentration at half of the fitted maximal effect; on the % scale 0 is the no-effect control and ±100 the full control effect
#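 Pol beta (10 nM) and compounds were preincubated 15 min at room temperature, then 50 nM substrate (final) started primer extension/strand displacement. Reads were taken at 0 and 10 min; concentration-response data were fitted to a four-parameter Hill equation.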
# Pol kappa inh-1: qHTS for Inhibitors of Polymerase Kappa; purified Pol kappa, fluorescent DNA synthesis assay, 10 min; Potency, µM (top dose mostly 107 µM), inactives show at the highest dose activity, negative = inhibition, actives largely listed as inhibitors; DNA polymerase kappa (Homo sapiens), Q9UBT6; 400,000 compounds, 0.53% hits; further: potency means the concentration at half of the fitted maximal effect; on the % scale 0 is the no-effect control and ±100 the full control effect
#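 10 nM Pol kappa preincubated 15 min at room temperature with compounds, then reaction started with substrate at 50 nM final. Fluorescence read kinetically at 0 and 10 min; buffer-only wells served as negative control.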
# POLI cherry-pick: qHTS for Inhibitors of Polymerase Iota: Confirmatory Assay for Cherry-picked Compounds. shares compounds with Pol kappa inh-1. Pol iota primer extension, TAMRA/BHQ fluorescence. Potency, µM, hits mostly inhibitors. 1,500 compounds, 77% hits. AID 720496, 2013; further: potency means the concentration at half of the fitted maximal effect
# Pol kappa inh-2: qHTS for Inhibitors of Polymerase Kappa: Confirmatory Assay for Cherry-picked Compounds | AID 720501, 2013 | Potency, µM, usual class: inhibitors | shares compounds with Pol eta inh-1 | purified Pol-kappa, fluorescent strand-displacement substrate | 920 compounds, 76% hits; further: potency means the concentration at half of the fitted maximal effect
# Pol eta inh-2: qHTS for Inhibitors of Polymerase Eta: Confirmatory Assay for Cherry-picked Compounds. AID 720502, 2013. Potency, µM, hits mostly inhibitors. shares compounds with Pol eta inh-1. 2,600 compounds, 64% hits. Pol eta primer extension, TAMRA/BHQ fluorescence, 10 min; further: potency means the concentration at half of the fitted maximal effect
# WRN helicase inh-2: qHTS for Inhibitors of WRN Helicase: Confirmatory Assay for Cherry-picked Compounds. shares compounds with WRN helicase inh-1. WRN helicase DNA unwinding, fluorescence kinetic. Potency, µM (titrated, usually from 57.1 µM), for the others: top-dose activity, negative = inhibition, usual class: inhibitors. 610 compounds, 63% hits. AID 720497, 2013; further: potency means the concentration at half of the fitted maximal effect; nearly all actives have a fitted effect of over 65% in size
# TO displacement: qHTS for Inhibitors of WRN Helicase: Thiazole Orange DNA Binding Counterscreen; Potency, µM (series often up to 57.1 µM), for the others: at the top dose activity change, negative = inhibition, usual class: inhibitors; shares compounds with WRN helicase inh-1; thiazole orange DNA binding displacement, fluorescence; 610 compounds, 10% hits;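 further: drop in dye fluorescence marks compound binding to DNA; potency means the concentration at half of the fitted maximal effect; on the % scale 0 is the no-effect control and ±100 the full control effect; nearly all actives have a fitted effect of over 60% in size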
# BLM counter: qHTS for Inhibitors of WRN Helicase: BLM Helicase Counterscreen for WRN Inhibitors | Recombinant BLM helicase DNA unwinding, red fluorescence | AID 720503, 2013 | shares compounds with WRN helicase inh-1 | Potency, µM (titrated, usually from 57.1 µM), inactives show at the highest dose activity change, negative = inhibition, most hits filed as inhibitors | 610 compounds, 60% hits; further: potency means the concentration at half of the fitted maximal effect; nearly all actives have a fitted effect of over 60% in size
# Numbers without * were called inactive; i = inactive; ? = inconclusive; · = no result shown; [ ] = remark or other dose. The list is not random: actives were taken first. Their share in the collection is about 2.8%. Unless noted, the call rests on the fitted dose curve; in most records, active means well fitted curve in the direction sought with a large enough effect; inconclusive means small, poorly fitted or top-dose-only effect, or another doubt; inactive means no such curve, though single readings can be large; an effect the other way counts as inactive or inconclusive.
SMILES,Pol eta inh-1,WRN helicase inh-1,PI5P4K alpha inh,Pol iota inh,Pol beta inh,Pol kappa inh-1,POLI cherry-pick,Pol eta inh-2,WRN helicase inh-2,TO displacement,BLM counter,others
COc1cc(/C=C2\C(=N)N3N=C(S(C)(=O)=O)SC3=NC2=O)cc(OC)c1OCCOc1ccc(C)cc1,-11%,-12%[11.6 µM],-11,?,3%,-13%,·,·,·,·,·,
CCOc1ccc(N2C(=O)C3C4C=CC([C@H]5CC45)[C@@H]3C2=O)cc1 (stereo partly drawn),-15%,2%,1,15%,42%,-6%,·,·,·,·,·,
Nn1cnnc1N/N=C/c1ccccc1C(F)(F)F,-2%,10%,6,?,26%,-4%,·,·,·,·,·,
CC1(C(=O)NCc2cccs2)CCN1C(=O)Cc1cccc2ccccc12 (stereo not drawn),·,-2%,4,·,·,·,·,·,·,·,·,
Cc1ccc(-c2nn3cnnc3s2)cc1NC(=O)c1ccc(-c2cccc(Cl)c2)o1,·,·,·,·,·,·,27*,76*,?,163%,?,Pol kappa inh-2=?
CC1=Nc2ccccc2/C1=C\c1nc(-c2ccc(F)cc2)oc1O,?,?,·,?,35µM*,?,?,34*,19µM*,106%,19µM*,
Cc1ccc(C2=NC(=O)/C(=C/c3cc(O)c(O)c(Br)c3)S2)cc1,0.79µM*,7.9µM*,-82*,1.3µM*,1.6µM*,1.8µM*,17*,3.8*,1.7µM*,6.8µM*,0.76µM*,Pol kappa inh-2=5.3*
CN1CCN(C2=C(NS(=O)(=O)c3ccccc3)C(=O)c3ccccc3C2=O)CC1,10%,0%[57.1 µM],4,30%,6%,-10%,·,·,·,·,·,
C#Cc1ccc(C(=O)NCc2ccc(N3CCCC3=O)cc2)cc1,16µM*,-13%[11.6 µM],-28,?,18µM*,?,42*,·,·,·,·,
O=C(O)CN1C(=O)/C(=C/c2ccc(N3CCCCC3)o2)SC1=S,50µM*,4.7µM*,?,i,18µM*,50µM*,42*,34*,24µM*,43%,24µM*,Pol kappa inh-2=24*
O=C1/C(=C\c2cc([N+](=O)[O-])ccc2O)SC(=S)N1Cc1ccc(Cl)cc1,?,6µM*,?,?,3.2µM*,-4%,34*,24*,5.4µM*,21%,3µM*,
CC(C)c1ccc(S(=O)(=O)/N=C2/C=CC(=O)c3ccccc32)cc1,·,·,·,·,2%,·,·,·,·,·,·,
C=CCN1C(=O)/C(=C2/Sc3ccccc3N2CCCS(=O)(=O)O)SC1=S,3.2µM*,?,?,?,45µM*,?,?,38*,22µM*,-5%,22µM*,
CC(=O)Nc1ccc(-c2cc(N)n(-c3ccccc3)n2)cc1,-9%,0%,-15,48%,1%,3%,·,·,·,·,·,
O=C(N/N=C/c1ccc(O)cc1O)C1CC1,-17%,-4%,-13,-2%,·,0%,·,·,·,·,·,
CCCCNC(C(=O)Nc1ccc([N+](=O)[O-])cc1Br)c1ccccc1 (stereo not drawn),-21%,?,-6,?,5%,-7%,·,·,1%,-8%,-11%,
Cc1ccc(-c2onc(C)c2C)cc1S(=O)(=O)N1CCC(C)CC1,-11%,·,·,-3%,?,9%,·,·,·,·,·,
O=C(O)CSc1cc(C(=O)c2ccccc2O)cn2c(=O)c3c4c(sc3nc12)CCCC4,?,45µM*,?,?,?,45µM*,27*,?,9.6µM*,?,3.4µM*,
NC(=O)NC(=O)COC(=O)c1ccc2noc(-c3ccccc3)c2c1,-6%,24%,-7,63%,2%,-9%,·,·,·,·,·,
CSC1SCC2C(=O)N(C)C(C(C)C)C(=O)OCC(NC(=O)c3cnc4ccccc4n3)C(=O)NC(C)C(=O)N(C)C1C(=O)N(C)C(C(C)C)C(=O)OCC(NC(=O)c1cnc3ccccc3n1)C(=O)NC(C)C(=O)N2C (stereo not drawn),-99%,0.53µM*,?,0.32µM*,·,-100%,1.5*,1.5*,0.34µM*,?,0.54µM*,Pol kappa inh-2=0.75*
CC1c2cccc(O)c2C(O)=C2C(=O)[C@]3(O)C(O)=C(C(N)=O)C(=O)C(N(C)C)C3C(O)C21 (stereo partly drawn),·,·,·,·,·,-8%[60.1 µM],·,·,·,·,·,
O=C(Nc1ccccc1-c1ccccc1)c1ccccc1,1%,-2%,2,5%,15%,-3%,·,·,·,·,·,
CN1CCN(C(=O)C2CCCN(S(=O)(=O)c3ccc(Cl)cc3)C2)CC1 (stereo not drawn),-13%,?,1,-12%,-1%,-2%,·,·,-4%,-6%,?,
CCc1ccc(OCc2nc(-c3ccc(-n4cccc4)cc3)no2)cc1,·,·,·,-5%,22%,7%,·,·,·,·,·,
Cc1ccc(-c2ccc(/C=C3\SC(N4CCOCC4)=NC3=O)o2)cc1,?,-10%[57.1 µM],13,60%,-11%,-18%,·,·,·,·,·,
